Results: article PMC4336329 (PLoS ONE, 2015)
The campaign covered roughly 310,000 compounds. About 2,200 (0.71%) showed an effect of 50% or more. Effects have a minus sign here. The sample as a whole holds a higher share of strong results than the screen did.

Target: human ether-à-go-go-related gene (hERG) potassium channel (human, UniProt Q12809)
Assay: primary screen, population patch clamp on CHO cells stably expressing hERG; higher = less effect of the substance

human ether-à-go-go-related gene (hERG) potassium channel, sequence (Q12809 whole entry, looked up): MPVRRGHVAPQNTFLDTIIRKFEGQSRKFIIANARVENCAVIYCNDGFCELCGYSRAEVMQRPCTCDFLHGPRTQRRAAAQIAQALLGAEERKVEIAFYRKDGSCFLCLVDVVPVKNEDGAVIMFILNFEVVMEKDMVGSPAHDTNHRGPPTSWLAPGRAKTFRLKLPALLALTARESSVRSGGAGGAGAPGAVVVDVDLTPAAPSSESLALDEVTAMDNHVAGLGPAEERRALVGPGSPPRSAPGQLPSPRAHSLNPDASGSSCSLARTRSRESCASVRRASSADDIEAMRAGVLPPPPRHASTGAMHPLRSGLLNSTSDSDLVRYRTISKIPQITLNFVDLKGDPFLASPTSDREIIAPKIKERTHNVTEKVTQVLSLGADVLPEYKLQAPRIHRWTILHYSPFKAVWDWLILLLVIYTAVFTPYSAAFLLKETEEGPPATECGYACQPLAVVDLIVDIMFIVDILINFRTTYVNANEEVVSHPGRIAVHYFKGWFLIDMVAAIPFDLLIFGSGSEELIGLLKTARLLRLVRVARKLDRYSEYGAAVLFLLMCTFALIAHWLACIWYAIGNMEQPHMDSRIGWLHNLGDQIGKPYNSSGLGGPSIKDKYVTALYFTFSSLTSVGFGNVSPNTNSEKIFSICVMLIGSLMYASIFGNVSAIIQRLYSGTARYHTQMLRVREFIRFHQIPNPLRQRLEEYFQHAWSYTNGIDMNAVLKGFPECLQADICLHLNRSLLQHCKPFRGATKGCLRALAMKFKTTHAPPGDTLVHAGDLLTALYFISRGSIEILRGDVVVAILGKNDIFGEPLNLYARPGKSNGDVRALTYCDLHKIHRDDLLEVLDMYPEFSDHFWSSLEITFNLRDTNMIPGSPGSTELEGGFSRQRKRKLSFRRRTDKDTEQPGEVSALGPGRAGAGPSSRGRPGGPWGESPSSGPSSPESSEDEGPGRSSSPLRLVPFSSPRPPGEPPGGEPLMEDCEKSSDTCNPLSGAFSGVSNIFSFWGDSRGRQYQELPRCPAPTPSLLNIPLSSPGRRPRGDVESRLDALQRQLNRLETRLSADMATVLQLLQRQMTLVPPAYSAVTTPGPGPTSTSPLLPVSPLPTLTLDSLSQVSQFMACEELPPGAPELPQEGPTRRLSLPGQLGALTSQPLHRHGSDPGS

SMILES	hERG current change (%, negative = inhibition) at 1uM [%]
O=S(=O)(Nc1nc2ccccc2nc1NCCN1CCOCC1)c1cccc(Cl)c1	8.11
COc1ccc(CCn2c(=N)c(C(=O)NC3CCCC3)cc3c(=O)n4ccccc4nc32)cc1OC	-46.9
CCn1c2ccc(C)cc2c2nnc(SCCN3CCOCC3)nc21	4.8
COC(=O)C1=C(N)Oc2cc(C)[nH]c(=O)c2C1c1ccccc1OC (centres unmarked)	9.49
CCOC(=O)C1(CC2CCCCO2)CCN(Cc2ccc(OC)cc2F)CC1 (centres unmarked)	-19.8
COc1ccc(/C=C(/NC(=O)c2ccccc2)C(=O)N2CCCCC2)cc1	6.93
COc1ccc(OCCN2CCOCC2)cc1	20.7
COc1ccc(CC(NC(C)=O)C(=O)NC2CCN(C(=O)Nc3ccc(Cl)cc3)CC2)cc1OC (centres unmarked)	10.2
O=C(CSc1nnc(-c2ccc(Br)cc2)n1CCc1ccccc1)NC1CCS(=O)(=O)C1 (centres unmarked)	-60.7
CCOC(=O)c1c(C)[nH]c(C(=O)O)c1C	11.5
COc1ccc(OC)c(C2CC(=O)NC(SC)=C2C#N)c1 (centres unmarked)	7.92
O=C(CCS(=O)(=O)c1ccc(Br)cc1)N1CCN(c2ccccc2Cl)CC1	2.11
Brc1ccccc1OCCCN1CCCC1.O=C(O)C(=O)O	8.64
CC(=O)O.Cc1nc(NCCc2ccc(F)cc2)c(C#N)c(C)c1[N+](=O)[O-]	-41.9
O=c1ccc2cc3c([nH]c4ccc(Br)cc43)oc-2c1O	4.16
CC(C)CCNC(=O)Cc1csc(-c2ccccc2)n1	6.54
COc1ccc2c(c1)c1c3n2CCN(C)C3=NCC1.Cl	-54.9
O=C(/C=C/c1ccccc1Cl)N1CCN(c2ncccn2)CC1	7.12
CCC(C)[C@H](NC(=O)C1CC(=O)N(c2ccc3c(c2)OCO3)C1)C(=O)NC1CCCCC1 (some centres unmarked)	29.5
Cl.O=C(CN1CCCCC1)c1ccc(F)cc1	7.09
COC(=O)c1ccc(-c2nc(CN3CCCN(C(=O)c4ccco4)CC3)c(C)o2)cc1	-15
Cn1c(CCN2CCOCC2)nc2cc(NS(=O)(=O)c3ccccc3)ccc21	6.09

SMILES	hERG current change (%, negative = inhibition) at 1uM [%]
C=CCN(CC=C)CCOc1cc(C)ccc1[N+](=O)[O-].O=C(O)C(=O)O	6.69
Cc1ccc(Nc2nc(NCCCN3CCOCC3)nc(N)c2[N+](=O)[O-])cc1C	4.15
OCCC1CN(Cc2cc(F)ccc2-n2cccn2)CCN1Cc1ccc(F)cc1 (centres unmarked)	-36.9
OC1CCN(C(c2ccc3ncccc3c2)c2nnnn2C2CCCCC2)CC1 (centres unmarked)	-5.3
NNC(=O)c1ccc(-c2ccccc2F)cc1	14.8
Cc1cccn2c(=O)c3cc(C(N)=S)c(=N)n(CCCN4CCOCC4)c3nc12	-90.5
Cc1ccc(S(=O)(=O)Nc2ccc3c(c2)nc(CCN2CCN(c4ccccn4)CC2)n3C)cc1	-80.7
Cc1cc(C)cc(N2C(=O)CC(c3ccccc3)CC2=O)c1	10.3
Cn1c(=O)c(C(=O)CN2CCCCC2)c(N)n(Cc2ccccc2)c1=O	6.17
CCCCN(CCCC)c1ccc(C(=O)c2ccccc2C(=O)O)c(O)c1	-50.5
Cc1ccc(NCc2nnc(SCCN3CCCCC3)n2CC2CCCO2)cc1Cl (centres unmarked)	-59.1
Cc1ccc(C(=O)N/C(=C\c2ccc(F)cc2)C(=O)NCCCn2ccnc2)cc1	-85.1
O=c1c([N+](=O)[O-])c(N2CCCC2)c2ccccc2n1-c1ccccc1	4.99
COc1ccc(C(=O)C2CCCN(Cc3cn[nH]c3-c3ccccc3)C2)cc1OC (centres unmarked)	-75.4
COc1ccccc1N/C(N)=N/c1nc(C)cc(C)n1	-2.38
Oc1ccc(N2CCN(c3ccnc4cc(Cl)ccc34)CC2)cc1	5.36
COc1cccc(NC(=O)Cn2nc(Cc3cccnc3)c3ccccc3c2=O)c1	-8.3
Fc1cccc(Cl)c1CSc1ccc2nnc(-c3ccccn3)n2n1	1.37
CCOCCCN(C)C1CCN(C(=O)c2oc3ccccc3c2NC(=O)c2ccc(F)cc2)CC1	-85.6
Cn1c(=O)c2c(nc(SCCN3CCCCC3)n2Cc2ccc(Cl)cc2)n(C)c1=O	-48.9
Cc1ccc(NC2CCCN(C(=O)c3ccc(-n4ccnc4)cc3)C2)cc1C (centres unmarked)	-4.71
N=c1c(S(=O)(=O)c2ccc(Cl)cc2)cc2c(=O)n3ccccc3nc2n1CC1CCCO1 (centres unmarked)	6.52
